# Data reported in PubChem BioAssay AID463173 (ICCB-Longwood Screening Facility, Harvard Medical School, 2010).
# Hit rate of the full screen: of about 52,000 compounds, about 4,300 (8.3%) were called active. This is one part of a sample in which actives are shown more often than they occur. Unmarked numbers belong to inactive results. No stated cut-off is given here; in the data, active means survival mostly below about 52% (no sharp cut-off); inactive means mostly above about 56%.
# System: DeltatarO mutant
# Experiment: S. aureus survival, RN4220 and DeltatarO strains – OD600, teichoic acid synthesis inhibitors, primary screen (AID 463173)
# Settings: S. aureus RN4220 wild type/DeltatarO growth, OD600, 18 h, active compounds read low, screened at 18.75 µg/mL (by protocol)
row,Compound,survival
1,O=C(Cn1c(=O)n(-c2ccccc2)c(=O)c2c3c(sc21)CCCC3)Nc1ccc(F)cc1,98%
2,CCCCOC(=O)c1cccc(NC(=O)/C=C/c2ccccc2Cl)c1,14% (active)
3,O=C(CCC1N=C2c3ccccc3N=C(SCc3ccc(Cl)cc3)N2C1=O)NCCc1ccccc1 (stereo unspecified),90%
4,COc1cc(C(=O)Nc2nc3c(s2)Cc2c(Br)ccc(OC)c2-3)cc(OC)c1OC,36% (active)
5,O=C1CN(C(=O)COc2ccc(Cl)cc2)C(c2ccc(F)cc2)c2cc(Br)ccc2N1 (stereo unspecified),36% (active)
6,Cc1ccc(SCc2nc(-c3ccc(C(=O)NCCc4ccc(Cl)cc4)cc3)oc2C)cc1,-2% (active)
7,CCOC(=O)c1cccc(NS(=O)(=O)c2cc(-c3cnc(C4CC4)o3)ccc2C)c1,90%
8,Cc1ccccc1OCCCCn1c(-c2ccc(Cl)cc2)nc2ccccc2c1=O,71%
9,O=C1/C(=C/C2=Cc3ccccc3OC2)SC(=S)N1C1CCS(=O)(=O)C1 (stereo unspecified),44% (active)
10,Cc1ccccc1/C=C(\C#N)c1nc(-c2ccc(Cl)cc2)cs1,14% (active)
11,Cc1ccc(Cl)cc1N1CCN(C(=O)c2c(C)oc3ncnc(N4CCCCC4)c23)CC1,-4% (active)
12,COC(=O)C1=C(N)OC2=C(C(=O)CCC2)C1c1ccc(OC)cc1 (stereo unspecified),102%
13,O=C(COc1ccc(Cl)cc1)Nc1nnc(S(=O)(=O)N2CCc3ccccc32)s1,6% (active)
14,COc1cccc(C(=O)N(Cc2cccnc2)c2nc3c(OC)ccc(C)c3s2)c1OC,73%
15,Cc1cccc(C)c1OCCn1c(C2CC(=O)N(Cc3ccc(F)cc3)C2)nc2ccccc21 (stereo unspecified),4% (active)
16,CCCSc1ncc(Cl)c(C(=O)Nc2sc3c(c2C(=O)OC)CCCC3)n1,53%
17,CCCCN(c1ccccc1)c1ncnc2c1cnn2-c1ccc(Cl)cc1,87%
18,COc1ccc(NC(=O)CC2C(=O)N(c3ccc(C)cc3)C(=O)N2Cc2ccc(C)cc2)cc1 (stereo unspecified),68%
19,Cn1c(/C(C#N)=C/c2ccc(C(F)(F)F)cc2)nc2ccccc21,103%
20,COc1ccccc1CNC(=O)CCc1c(C)nn(-c2ccc(N3CCOCC3)nn2)c1C,80%
21,CCOC(=O)c1ccc(CN(Cc2ccccc2C)S(=O)(=O)c2ccc(F)c(C)c2)cc1,80%
22,Cc1ccc2c(c1)N(CC(=O)NCCc1ccccc1)C(=O)CO2,45%
23,COc1ccc(-c2cc(C(N)=O)on2)c(OC)c1,99%
24,CCN1CCN(c2ccc(NS(=O)(=O)c3c(C)nc4sccn4c3=O)cc2Cl)CC1,108%

row,Compound,survival
1,Cc1ccc(CS(=O)(=O)c2ncc(Cl)c(C(=O)Nc3nnc(C(C)C)s3)n2)cc1,54%
2,Cc1ccc(-n2nc(C(=O)N3CCN(c4cc(Cl)ccc4C)CC3)c(=O)n(C)c2=O)cc1,116%
3,COc1nc(-c2ccccc2)ccc1-c1noc(-c2ccccc2Br)n1,-1% (active)
4,COc1cc(C2Nc3ccccc3-c3cc(C)nn32)ccc1O (stereo unspecified),121%
5,CCOC(=O)c1cc(-c2ccccc2)n(CC(=O)NC(C)c2ccccc2)c1C (stereo unspecified),91%
6,Cc1ccc(-n2nc(C(=O)NCc3ccc(F)cc3Cl)c3c4ccccc4n(C)c3c2=O)cc1,131%
7,Cc1c(Cl)cccc1-c1ccc(/C=C(\C#N)c2nc3ccccc3[nH]2)o1,13% (active)
8,CCc1ccc(NC(=O)CC2C(=O)N(c3cccc(C)c3)C(=O)N2Cc2cccs2)cc1 (stereo unspecified),20% (active)
9,Cc1ccccc1Cn1ccn(-c2ccc(F)c(F)c2)c(=O)c1=O,76%
10,CCc1ccc2oc(-c3ccc(C)c(NC(=O)/C=C/c4ccco4)c3)nc2c1,83%
11,O=C(CN1C(=O)CCn2nc(-c3ccccc3)cc21)NCc1ccc(Cl)cc1,0% (active)
12,CCc1ccc(N(CC)C(=O)Cn2nc(Cc3cccnc3)c3ccccc3c2=O)cc1,81%
13,O=c1[nH]c2ccccc2nc1/C=C(\O)c1ccccc1,83%
14,O=C1c2ccccc2C(=O)N1c1ncn[nH]1,94%
15,CN(C)CCCNc1cn[nH]c(=O)c1Cl,93%
16,Cc1ccc(-c2nnc(Nc3ccc(O)cc3)c3ccccc23)cc1S(=O)(=O)N1CCOCC1,65%
17,CCOc1ccc(CNC(=O)C2CCCN(S(=O)(=O)c3ccc4c(c3)CCCC(=O)N4)C2)cc1 (stereo unspecified),75%
18,N#CC(C#N)=C(N)/C(C#N)=C/c1cccs1,81%
19,Cc1ccc(CNC(=O)CSc2c3c(nc4cc(Cl)ccc24)CCCC3)cc1,80%
20,COc1ccc(-c2onc(C)c2C)cc1S(=O)(=O)NCCc1ccccc1,90%
21,COc1ccc(NC(=O)Cc2csc(C)n2)cc1,47%
22,CC1CCc2c(sc(NC(=O)c3cc4nc(-c5ccc(Cl)cc5)cc(C(F)(F)F)n4n3)c2C#N)C1 (stereo unspecified),91%
23,Cc1cc2[nH]c(=O)c(=O)[nH]c2cc1S(=O)(=O)NCc1ccc(F)cc1,112%
24,COC(=O)CC1=C(C(=O)OC)C(c2ccc(C(=O)OC)cc2)C(C#N)=C(N)O1 (stereo unspecified),77%

row,Compound,survival
1,O=C(Cc1ccccc1)Nc1sc2c(c1C(=O)Nc1ccc(Cl)cc1)CCCC2,47%
2,CCOc1ccc(S(=O)(=O)N(CC(=O)N2CCCCC2)c2ccccc2)cc1,60%
3,COc1cccc(NC(=O)CSc2nc(=O)n(Cc3ccco3)c3c2CCC3)c1,90%
4,COc1cc(C2c3c(-c4ccccc4O)n[nH]c3C(=O)N2Cc2ccncc2)cc(OC)c1OC (stereo unspecified),82%
5,COc1ccccc1CNC(=O)CCNS(=O)(=O)c1cccc2nsnc12,64%
6,CC(C)CC(=O)Nc1nnc(S(=O)(=O)N2CCCCCC2)s1,109%
7,O=C(c1ccc(CS(=O)(=O)c2c(Cl)cccc2Cl)o1)N1CCN(c2ccccc2)CC1,107%
8,CC(C)Oc1ccc(CNS(=O)(=O)c2csc(C(N)=O)c2)cc1,101%
9,COc1ccc(-c2nc3sc(CCNS(=O)(=O)c4c(C)cc(C)cc4C)c(C)n3n2)cc1,-1% (active)
10,CCN(CC)CCCNC(=O)CSc1nc2nc(C)c(Cc3ccccc3C)c(C)n2n1,75%
11,CCn1c(=O)c2cc(C(=O)NCc3cc(OC)ccc3OC)sc2c2ccccc21,54% (active)
12,CCCCS(=O)(=O)c1oc(-c2ccc(F)cc2)nc1S(=O)(=O)c1ccccc1,4% (active)
13,COc1ccc(Cl)cc1NC(=O)c1c(C(=O)Nc2cccc(C)c2C)sc2nc(C)cc(=O)n12,74%
14,Cc1cc(C)c(S(=O)(=O)NCCc2sc3nc(-c4ccc(F)cc4)nn3c2C)c(C)c1,79%
15,C=CS(=O)(=O)c1ccc(Oc2ccc(S(=O)(=O)C=C)cc2)cc1,103%
16,COc1ccc(NC(=O)C(C)n2nc(-c3ccc(C)c(C)c3)ccc2=O)cc1OC (stereo unspecified),69%
17,COc1ccc(CNC(=O)c2cnn(-c3ccc(OC)cc3)c2C2CCN(C(=O)OC(C)(C)C)CC2)cc1,74%
18,CCCSc1ncc(Cl)c(C(=O)Nc2ccc(S(=O)(=O)Nc3ncccn3)cc2)n1,67%
19,Cc1ccccc1Nc1c(-c2c(F)cccc2Cl)nc2ccc(Br)cn12,69%
20,COc1ccc(-n2cc(C(=O)NCCc3cc(OC)ccc3OC)c3ccccc3c2=O)cc1,55% (active)
21,CCCc1cnc2c(c1SCC(=O)Nc1c(C)cc(C)cc1C)c(=O)n(C)c(=O)n2C,94%
22,COc1cc(Cl)c(NC(=O)c2cc(S(=O)(=O)N3CCCCC3)c[nH]2)c(OC)c1,119%
23,Cc1ccccc1NC(=O)c1c(NC(=O)c2ccncc2)sc2c1CCC(C(C)(C)C)C2 (stereo unspecified),110%
24,CC(C)OCCCNC(=O)c1ccc(-n2c(-c3ccccc3)cc3c2CCCC3)cc1,75%

row,Compound,survival
1,Cc1cccc(Nc2nnc(-c3ccc(C)c(S(=O)(=O)NCC4CCCO4)c3)c3ccccc23)c1 (stereo unspecified),82%
2,O=C(Cn1ncc2c(=O)oc3ccccc3c21)N1CCN(c2ccc(Cl)cc2)CC1,93%
3,CCOc1ccccc1NC(=O)CCc1nc(-c2cccc(C)c2)no1,73%
4,Cc1ccccc1Nc1sc(C(=O)c2ccc(F)cc2)c(N)c1C(=O)NCCc1ccccc1,81%
5,COc1ccc(OCC(=O)Nc2cc(-c3nc4ccccc4o3)ccc2Cl)cc1,70%
6,CCOC(=O)c1cnc2c(C(F)(F)F)cccc2c1Cl,82%
7,COc1ccccc1-c1cc(C(=O)Nc2cc(Cl)ccc2O)no1,52%
8,Cc1cccc(OC(C)C(=O)Nc2nonc2-c2ccc(Br)cc2)c1C (stereo unspecified),70%
9,Cc1cccc(-c2nc(SCC(=O)Nc3ccc4c(c3)OCCO4)c(-c3ccccc3)[nH]2)c1,58%
10,COc1ccc(C2=C(Nc3ccc(Br)c(C)c3)c3ccccc3C2=O)cc1,0% (active)
11,COc1ccc(-c2nc(CSCC(=O)NCc3ccccc3Cl)c(C)o2)cc1OC,46% (active)
12,CCCCn1c(=N)n(CCOc2ccccc2OC)c2ccccc21,56%
13,Cc1ccc(NC(=O)c2nc(S(C)(=O)=O)ncc2N(Cc2ccc(C(C)(C)C)cc2)Cc2ccco2)cc1C,52%
14,COc1ccc2c(c1)-c1nc(NC(=O)c3ccccc3F)sc1CC2,2% (active)
15,O=C(Nc1ccc(O)c(-c2nc3ccccc3o2)c1)c1ccc(-c2cccc(Cl)c2)o1,49%
16,N#C/C(=C\c1ccc(-c2ccc(C(=O)O)cc2)o1)C(=O)Nc1ccccc1C(=O)O,60%
17,COc1ccc(-c2cc(C(F)(F)F)nc(NCc3ccc(F)cc3)n2)cc1,1% (active)
18,O=C(NCCc1ccc(Cl)cc1)c1ccco1,98%
19,O=C(NCc1ccccc1)c1cc2ccc3cccnc3c2[nH]1,80%
20,COc1ccc(N(C(=O)c2ccc(OC)c(OC)c2)S(=O)(=O)c2ccc(Cl)cc2)cc1,80%
21,Cc1ccc2ncc(C(=O)Nc3cccc(C(F)(F)F)c3)c(=O)n2c1,122%
22,CCc1ccc(Cn2c(CNS(=O)(=O)c3ccc(F)c(Cl)c3)nc3cccnc32)cc1,20% (active)
23,O=C(Nc1ccc(F)cc1Cl)c1cnc(N2CCOCC2)c2ccccc12,104%
24,COc1ccc(-c2nc3ccccc3o2)cc1NC(=O)Cc1ccc(Cl)cc1,54%
